An excerpt weighted towards active compounds, which were near 2.3% of everything screened.
USP1 inh: Inhibitors of USP1/UAF1: Primary Screen | recombinant USP1/UAF1, Ub-Rhodamine cleavage fluorescence | Ubiquitin carboxyl-terminal hydrolase 1 (Homo sapiens), O94782 | Potency, µM (series often up to 57.1 µM), for inactives: at the top dose activity change, negative = inhibition, usual class: inhibitors | hit rate 0.23% among 390,000; further: potency means the concentration at half of the fitted maximal effect; nearly all actives have a fitted effect of over 60% in size
Target sequence (O94782 whole entry, looked up): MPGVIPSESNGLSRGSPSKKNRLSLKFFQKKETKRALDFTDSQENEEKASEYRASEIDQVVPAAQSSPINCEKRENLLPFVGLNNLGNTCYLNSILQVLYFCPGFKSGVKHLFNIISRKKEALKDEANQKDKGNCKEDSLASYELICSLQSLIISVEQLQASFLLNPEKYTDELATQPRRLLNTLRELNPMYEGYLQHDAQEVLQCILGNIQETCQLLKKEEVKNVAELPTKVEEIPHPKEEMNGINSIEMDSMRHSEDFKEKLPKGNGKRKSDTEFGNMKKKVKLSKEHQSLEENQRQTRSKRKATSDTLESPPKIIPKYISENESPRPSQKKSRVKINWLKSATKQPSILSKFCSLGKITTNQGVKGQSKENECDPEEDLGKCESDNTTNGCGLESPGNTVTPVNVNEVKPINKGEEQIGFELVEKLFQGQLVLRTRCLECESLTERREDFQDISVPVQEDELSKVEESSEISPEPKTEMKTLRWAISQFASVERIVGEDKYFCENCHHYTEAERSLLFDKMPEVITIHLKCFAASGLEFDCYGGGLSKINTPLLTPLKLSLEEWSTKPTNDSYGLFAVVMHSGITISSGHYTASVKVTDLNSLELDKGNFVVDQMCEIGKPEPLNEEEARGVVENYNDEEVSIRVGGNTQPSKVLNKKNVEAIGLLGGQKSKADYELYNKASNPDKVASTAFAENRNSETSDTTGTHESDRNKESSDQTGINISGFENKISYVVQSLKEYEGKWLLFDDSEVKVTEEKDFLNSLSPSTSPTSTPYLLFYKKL
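High-throughput fluorogenic screen: 1nM USP1/UAF1 complex, Ub-Rho substrate 150nM final, 50mM HEPES pH 7.8 with 0.5mM EDTA, 0.1 mg/ml BSA, 1mM TCEP and 0.01% Tween-20.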
Tau fluor cs: Counterscreen qHTS for Inhibitors of Tau Fibril Formation, Fluorescence Polarization. tau K18 P301L Alexa594 fluorescence, heparin fibrillization. Potency, µM (titrated, usually from 57.7 µM), without a hit: at the top dose activity change, negative = decrease. hit rate 0.93% among 280,000; further: potency means the concentration at half of the fitted maximal effect; nearly all actives have a fitted effect of over 55% in size
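Human K18 P301L tau (15 uM unlabeled plus 0.24 uM Alexa 594-labeled, final) in 100 mM sodium acetate pH 7 was mixed with compound and 20 uM heparin and incubated 6 hr at 37 C.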
Tau FP inhib: qHTS for Inhibitors of Tau Fibril Formation, Fluorescence Polarization; hit rate 0.39% among 280,000; Microtubule-associated protein tau (Homo sapiens), P10636; AID 1468, 2008; Potency, µM (titrated, usually from 57.7 µM), inactives show at the highest dose activity, negative = inhibition, hits mostly inhibitors; K18 P301L tau heparin fibrillization, Alexa594 FP, 6 h; further: potency means the concentration at half of the fitted maximal effect; nearly all actives have a fitted effect of over 55% in size
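K18 P301L tau (15 uM unlabeled/0.24 uM Alexa 594-labeled, final) + compound + heparin 20 uM final; 100 mM NaOAc pH 7; 6 hr 37 C; ThT 30 uM final added, 1 hr RT; FP ex 555/em 632 nm.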
Tau fibril ThT: qHTS for Inhibitors of Tau Fibril Formation, Thioflavin T Binding | Microtubule-associated protein tau (Homo sapiens), P10636 | recombinant tau K18 P301L (four-repeat tau fragment), heparin-induced fibrillization, ThT fluorescence | Potency, µM (highest dose often 57.4 µM), without a hit: at the highest dose activity, negative = inhibition, usual class: inhibitors | hit rate 2.1% among 270,000; further: potency means the concentration at half of the fitted maximal effect; nearly all actives have a fitted effect of over 55% in size
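Aggregation was driven by heparin (20 uM final) acting on recombinant tau […] bearing P301L in 100 mM sodium acetate pH 7; fibrils were detected with Thioflavin T.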
Coupling enz: qHTS Assay for Inhibitors of Fructose-1,6-bisphosphate Aldolase from Giardia Lamblia: Coupling assay counterscreen; coupling enzyme system counterscreen, AmpLite Red fluorescence; activity change, negative = inhibition, % at 58.2 µM, hits read low; hit rate 0.67% among 290,000; in the data active means activity change below about -30%
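Activity here indicates interference with the coupling reaction, not aldolase inhibition. Compounds at 57.5 uM final met coupling enzymes for 10 min at RT; substrate and AmpLite Red detection followed, with a 525/598 nm fluorescence read after 20 min.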
An asterisk follows results filed as active; u = inconclusive; x = not tested or not shown; [ ] = remark or other dose. Unless noted, the call rests on the fitted dose curve; in most records, active means well fitted curve in the direction sought with a large enough effect; inconclusive means small, poorly fitted or top-dose-only effect, or another doubt; inactive means no such curve, though single readings can be large; an effect the other way counts as inactive or inconclusive. On the % scale 0 is the no-effect control and ±100 the full control effect.

SMILES	USP1 inh	Tau fluor cs	Tau FP inhib	Tau fibril ThT	Coupling enz
COc1ccc(S(=O)(=O)NCCc2csc(-c3ccc(F)cc3)n2)cc1	-31%	-21%	-1%	-9%	x
Fc1ccccc1CN1CCCN(C(=S)Nc2cccc(Cl)c2)C1	-19%	u	32µM*	5%	1
Cc1ccc(S(=O)(=O)NC2CCCCCCC2)cc1	-21%	x	x	x	1
Cn1c(C(=O)N2CCN(c3ncccn3)CC2)cc2c(=O)n(C)c3ccccc3c21	u	-3%	-1%	-10%	-45*
Cc1cccc(C(=O)Nc2sc(-c3ccccc3)cc2C(=O)O)c1	u	u	14%	14µM*	2
CCN(CC)Cc1c(O)ccc2c1O/C(=C\C=C\c1ccccc1)C2=O	32µM*	-10%	10%	u	0
CC(=O)Nc1cccc(C(=O)/C=C/c2ccco2)c1	-9%	u	u	25µM*	0
COc1ccc(NC(=O)N(C)C[C@H]2Oc3ccc(NC(=O)Nc4c(C)noc4C)cc3C(=O)N([C@H](C)CO)C[C@H]2C)cc1	-31%	x	x	x	x
Cc1[nH]c2ccccc2c1/C=N/Nc1nc(N2CCCCC2)nc(N2CCCCC2)n1	-22%	10µM*[quencher]	u	u	-11
CCOC(=O)c1cccc(NC(=O)C(CC(C)C)N2Cc3ccccc3C2=O)c1 (stereo not drawn)	u	-8%	6%	-3%	x
Cc1ccc(C)c(N=Cc2cc3c(cc2[N+](=O)[O-])OCO3)c1	-20%	-18%	-1%	u	-40*
CC(C)CN(Cc1c(O)ccc2ccccc12)CC(C)C	-6%	u	-1%	u	-9
O=C(Cc1c[nH]c2ccccc12)N/N=C/c1ccccc1O	-19%	-24%	-5%	u	0
CCOC(=O)c1cnc(-c2ccccc2)nc1N1CCOCC1	-6%	-8%	-7%	-9%	1
O=C(N/C=C/c1ccccc1)Nc1ccc(Cl)cc1	-21%	5µM*[quencher]	u	u	1
CC(C)CO/N=C1/C[C@@H](O)[C@@H](O)[C@@H]2[C@H]3C(=O)N(c4ccc(F)cc4F)C(=O)[C@@H]3CC[C@@H]12	x	-8%[11.6 µM]	-11%[11.6 µM]	-7%[11.5 µM]	-2
NC(=O)CC(NC(=O)c1ccccc1)c1ccc(NCCc2cccc(F)c2)c([N+](=O)[O-])c1 (stereo not drawn)	-21%	-26%	-4%	16µM*	-2
CCC(CC)C(=O)Nc1c(C(=O)N2CCN(c3ccccc3F)CC2)oc2ccccc12	u	-11%	4%	-18%	x
CCc1nnc2c(N3CCN(c4cccc(C(F)(F)F)c4)CC3)nc3ccccc3n12	u	-17%	2%	-18%	x
CCOCCc1nn2c(=O)cc(COC(=O)c3ccc(NC(=O)c4ccc(F)cc4)cc3)nc2s1	0%	12%	3%	13%	x
CCOC(=O)c1c(NC(C)=O)sc2c1CCN(Cc1ccccc1)C2	-23%	x	x	x	0
CCCCC1=CC2=C(c3ccco3)C(=O)C(C)(OC(=O)c3ccc(OC)cc3)C(=O)C2=CN1CCOC (stereo not drawn)	-20%	-5%[11.6 µM]	-4%[11.6 µM]	u	-7
CCCCn1c(NC(=O)c2ccccc2Cl)c(C#N)c2nc3ccccc3nc21	14µM*	-20%	-11%	u	-26
COc1ccc(-c2cnnc(N/N=C/c3ccc(C)o3)n2)cc1	-17%	-30%	9%	2.8µM*	6
O=C1c2ccccc2-c2n[nH]c(=O)c3ccc(N4CCCCC4)c1c23	-5%	u	-3%	14µM*	-4
SMILES	USP1 inh	Tau fluor cs	Tau FP inhib	Tau fibril ThT	Coupling enz
O=C1CCCC2=C1Sc1ccc(Cl)cc1N2	318%	-15%	15%	6.3µM*	-8
O=C(O)CCNc1cc2ccccc2cc1C(=O)O	-18%	-25%	u	16µM*	-30*
Nc1c(N2CCCC2)cc(Cl)c2nonc12	16µM*	-24%	u	2.8µM*	-34*
Cc1cccc(N2C(S)=C(C#N)C(=O)NC23CCCCC3)c1	-11%	-25%	u	32µM*	5
COc1ccc(-c2cc3ncc(C(=O)c4cc([N+](=O)[O-])ccc4O)cn3n2)cc1	-24%	-16%	8%	7.1µM*	x
Cc1cccc(C)c1NC(=O)CSc1nnc(-c2ccco2)c(-c2ccco2)n1	-25%	u	u	25µM*	4
Nc1[nH]n(-c2ccccc2)c(=O)c1N=Nc1ccccc1	-9%	5µM*[quencher]	12%	2.5µM*	1
CCCN(Cc1cc2ccc(C)cc2[nH]c1=O)C(=O)c1ccccn1	1%	-13%	-10%	-12%	-32*
O=C(O)c1ccc(-c2ccc(/C=C3\NC(=O)N(Cc4ccc(Cl)cc4)C3=O)o2)cc1Cl	u	-26%	u	28µM*	7
Cc1ccc(NC(=O)CN(C)C(=O)COc2cccc3ccc(C)nc23)cc1	-16%	x	x	x	x
O=c1cc(-c2ccccc2)[nH]c2ccccc12	-15%	-7%	-5%	-10%	-2
COc1cc(C(=O)Nc2ccc(S(=O)(=O)N(C)c3ccccc3)cc2)cc(OC)c1OC	0%	u	u	-7%	-5
COc1ccc(-c2cn3cccnc3n2)cc1NC(=O)Nc1ccc(Cl)cc1	5%	14µM*[quencher]	-8%	u	x
CN(C)c1cccc2c1c(NC(=O)Nc1ccccc1)nn2C	u	-28%	1%	u	-31*
CS[C@@H]1SC[C@H]2C(=O)N(C)C(C(C)C)C(=O)OC[C@@H](NC(=O)c3cnc4ccccc4n3)C(=O)N[C@@H](C)C(=O)N(C)[C@H]1C(=O)N(C)C(C(C)C)C(=O)OC[C@@H](NC(=O)c1cnc3ccccc3n1)C(=O)N[C@@H](C)C(=O)N2C (stereo partly drawn)	x	x	x	x	1
CC(=O)Nc1ccc(C)cc1-c1nc2ccccc2n(CC(=O)c2ccc(Cl)cc2)c1=O	-17%	5%	-2%	7%	x
Fc1cccc(/C=N/Nc2cc(N3CCOCC3)ncn2)c1	-17%	x	x	x	1
Cc1ccc(Nc2nnc(-c3ccc(C)c(S(=O)(=O)N4CCN(C)CC4)c3)c3ccccc23)c(C)c1	-16%	-14%	-6%	-24%	x
CCOc1ccc(-c2cc3c(=O)n(Cc4nc(-c5ccc(OC(C)C)cc5)oc4C)ccn3n2)cc1Cl	-7%	-8%	1%	u	x

Screens as filed in PubChem BioAssay.
